“And” between values parts separate entries of the source, which are not always exact repeats. Equal values may be shown once. About 2,000 (36%) of roughly 5,500 compounds were called active. Roughly 18% stayed inconclusive and do not appear here. Rule as the data show it: active = normalized growth mostly below about 0.91 (no sharp cut-off); inconclusive = no clear call, values can overlap the other calls; inactive = mostly above about 0.92. This is one part of the list.
Test: chemical genetic growth profiling, strain panel (AID 1159580);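 also: tested at 20 µM; growth read once vehicle control cultures reached saturation at 30 °C; 1 = growth at the plate median or of vehicle wells; lower values mean less growth of the strain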
Conditions: S. cerevisiae deletion strains, growth OD

Measured: normalized growth

Clc1ccc(COC(Cn2ccnc2)c2ccc(Cl)cc2Cl)cc1 (stereo not given)
active: locus YAL013W, strain DEP1, hits give low values 0.0557 | locus YAL021C, strain ccr4, hits give low values 0.0668 | locus YAL026C, strain drs2, hits give low values 0.0618 | locus YAL030W, strain snc1, hits give low values 0.0554 | locus YBL061C, strain skt5, hits give low values 0.0644 | locus YBR009C, strain hhf1, hits give low values 0.0597 | locus YBR021W, strain FUR4, hits give low values 0.086 | locus YBR023C, strain chs3, hits give low values 0.0622 | locus YBR171W, strain sec66, hits give low values 0.0758 | locus YBR229C, strain ROT2, hits give low values 0.0463 | locus YBR231C, strain swc5, hits give low values 0.0645 | locus YBR279W, strain paf1, hits give low values 0.0619 | locus YCL011C, strain gbp2, hits give low values 0.0566 | locus YCL016C, strain dcc1, hits give low values 0.0644 | locus YCL029C, strain bik1, hits give low values 0.06 | locus YCL061C, strain MRC1, hits give low values 0.0624 | locus YCL069W, strain vba3, hits give low values 0.0606 | locus YCR088W, strain abp1, hits give low values 0.0621 | locus YDL005C, strain med2, hits give low values 0.0718 | locus YDL035C, strain GPR1, hits give low values 0.0503 | locus YDL040C, strain nat1, hits give low values 0.0573 | locus YDL074C, strain BRE1, hits give low values 0.0774 | locus YDL101C, strain DUN1, hits give low values 0.055 | locus YDL134C, strain PPH21, hits give low values 0.0501 | locus YDL185W, strain tfp1, hits give low values 0.0607 | locus YDL192W, strain arf1, hits give low values 0.0606 | locus YDR001C, strain nth1, hits give low values 0.0586 | locus YDR069C, strain doa4, hits give low values 0.0605 | locus YDR101C, strain arx1, hits give low values 0.0571 | locus YDR137W, strain rgp1, hits give low values 0.093 | locus YDR150W, strain NUM1, hits give low values 0.055 | locus YDR159W, strain sac3, hits give low values 0.0898 | locus YDR162C, strain NBP2, hits give low values 0.0476 | locus YDR195W, strain ref2 0.131 | locus YDR297W, strain sur2, hits give low values 0.0541 | locus YDR318W, strain mcm21, hits give low values 0.061 | locus YDR334W, strain swr1, hits give low values 0.0622 | locus YDR335W, strain msn5, hits give low values 0.0604 | locus YDR388W, hits give low values 0.0583 | locus YDR392W, strain spt3, hits give low values 0.0764 | locus YDR502C, strain sam2, hits give low values 0.0603 | locus YEL003W, strain gim4, hits give low values 0.0531 | locus YEL037C, strain rad23, hits give low values 0.0573 | locus YEL061C, strain CIN8 (second series), hits give low values 0.0612 | locus YEL061C, strain CIN8, hits give low values 0.0491 | locus YER015W, strain faa2, hits give low values 0.0598 | locus YER016W, strain bim1, hits give low values 0.0634 | locus YER110C, hits give low values 0.0724 | locus YER111C, strain swi4, hits give low values 0.0738 | locus YER155C, strain BEM2 (second series), hits give low values 0.0963 | locus YER155C, strain BEM2, hits give low values 0.0618 | locus YER167W, strain BCK2, hits give low values 0.0498 | locus YFR010W, strain ubp6, hits give low values 0.0675 | locus YGL078C, strain dbp3, hits give low values 0.0728 | locus YGL086W, strain mad1, hits give low values 0.0553 | locus YGL167C, strain pmr1, hits give low values 0.0771 | locus YGL173C, strain kem1, hits give low values 0.0703 | locus YGL227W, strain vid30, hits give low values 0.0629 | locus YGL240W, strain doc1, hits give low values 0.089 | locus YGL248W, strain PDE1, hits give low values 0.046 | locus YGL253W, strain hxk2, hits give low values 0.0531 | locus YGR135W, strain pre9, hits give low values 0.0589 | locus YGR229C, strain SMI1, hits give low values 0.0609 | locus YGR252W, strain gcn5, hits give low values 0.114 | locus YHR013C, strain ard1, hits give low values 0.0983 | locus YHR027C, strain rpn1, hits give low values 0.0623 | locus YHR030C, strain SLT2, hits give low values 0.0501 and 0.104 | locus YHR079C, strain IRE1 (second series), hits give low values 0.058 | locus YHR079C, strain IRE1, hits give low values 0.114 | locus YHR094C, strain hxt1, hits give low values 0.0575 | locus YHR129C, strain ARP1, hits give low values 0.0576 | locus YHR142W, strain chs7, hits give low values 0.0716 | locus YHR200W, strain rpn10, hits give low values 0.0591 | locus YIL066C, strain RNR3, hits give low values 0.143 | locus YIL073C, strain SPO22, hits give low values 0.1 | locus YIL125W, strain kgd1, hits give low values 0.0707 | locus YIR030C, strain dcg1, hits give low values 0.0577 | locus YJL092W, strain hpr5, hits give low values 0.0592 | locus YJL095W, strain BCK1 (second series), hits give low values 0.0566 | locus YJL095W, strain BCK1, hits give low values 0.0581 and 0.1 | locus YJL115W, strain asf1, hits give low values 0.0714 | locus YJL129C, strain trk1, hits give low values 0.0943 | locus YJL134W, strain LCB3, hits give low values 0.048 | locus YJL154C, strain vps35, hits give low values 0.0599 | locus YJL164C, strain tpk1, hits give low values 0.0592 | locus YJL166W, strain qcr8, hits give low values 0.0601 | locus YJL168C, strain set2, hits give low values 0.0595 | locus YJL187C, strain SWE1 (second series), hits give low values 0.0469 | locus YJL187C, strain SWE1, hits give low values 0.058 | locus YJR043C, strain POL32, hits give low values 0.0638
